{"source": "PubChem BioAssay AID504454", "about": "(NMMLSC, 2011)", "note": "Screen size: about 340,000 compounds; about 1,400 (0.41%) were called active. What follows is part of a selection rich in actives, with near analogues and random picks from the rest. Unmarked numbers belong to inactive results.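 Rule for the calls: active = response above a set limit, near 3 SD of response in nonfluorescent compounds (cut at about 42% in these data); inactive = the rest.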", "data": [{"molecular_target": "Beta-2 adrenergic receptor (Homo sapiens) (UniProt P07550)", "sequence (P07550 whole entry, looked up)": "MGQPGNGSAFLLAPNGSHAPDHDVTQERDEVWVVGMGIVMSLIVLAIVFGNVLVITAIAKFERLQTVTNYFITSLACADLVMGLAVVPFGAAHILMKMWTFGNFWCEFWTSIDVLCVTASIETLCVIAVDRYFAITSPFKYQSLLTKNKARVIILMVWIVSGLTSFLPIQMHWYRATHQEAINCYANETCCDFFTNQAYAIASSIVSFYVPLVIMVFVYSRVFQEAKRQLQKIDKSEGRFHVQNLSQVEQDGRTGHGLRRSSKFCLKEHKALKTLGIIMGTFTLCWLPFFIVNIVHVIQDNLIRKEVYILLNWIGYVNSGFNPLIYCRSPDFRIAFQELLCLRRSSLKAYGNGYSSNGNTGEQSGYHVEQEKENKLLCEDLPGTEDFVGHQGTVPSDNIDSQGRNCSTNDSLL", "test": "beta2AR agonists driving receptor internalization, primary screen, cell-based, FAP fluorogen, flow cytometry (AID 504454)", "conditions": "Am2.2-beta2AR cells, stronger effect = higher value, concentration not given here", "values": [{"smiles": "O=C(Nc1cccnc1)c1ccc(Cl)cc1[N+](=O)[O-]", "response": "0.76%"}, {"smiles": "S=c1[nH]nc(Nc2ccccc2)s1", "response": "16.4%"}, {"smiles": "NC(=O)C1(N2CCCC2)CCN(Cc2ccccc2)CC1", "response": "-1.07%"}, {"smiles": "NC[C@H](Cc1ccccc1)NCCc1cc(C(F)(F)F)cc(C(F)(F)F)c1", "response": "19%"}, {"smiles": "COc1ccc(S(=O)(=O)N2CCCC(C(=O)Nc3ccc(NC(=O)c4ccccn4)cc3)C2)cc1", "note": "(configuration not stated)", "response": "46.4% (active)"}, {"smiles": "Cc1nc2ccccc2c(-c2ccccc2)c1C(=O)c1ccccc1", "response": "105% (active)"}, {"smiles": "CCOC(=O)c1cnc2c(c(C)nn2CC)c1Cl", "response": "0.74%"}, {"smiles": "COc1ccc(NC(=O)c2sc3nc(C)nc(N4CCN(c5ccccn5)CC4)c3c2C)c(OC)c1", "response": "16.2%"}, {"smiles": "CCCOc1ccc(/C=N/NC(=O)C2CC2)c(OCCC)c1", "response": "-16.2%"}, {"smiles": "COc1cc(/C=C2\\SC(=O)NC2=O)ccc1OCc1ccc(Cl)nc1", "response": "12.6%"}, {"smiles": "C=CCNC(=O)COC(=O)c1ccccc1C(=O)N(C)C1CCCCC1", "response": "2.56%"}, {"smiles": "O=C1c2oc3ccccc3c(=O)c2C(c2cccc(O)c2)N1c1ccccn1", "note": "(configuration not stated)", "response": "-12.8%"}, {"smiles": "CC(C)c1ccc(NC(=O)[C@@H](NC(=O)N2CC(=O)Nc3ccccc32)C(C)C)cc1", "response": "-13%"}, {"smiles": "CC/S(CC1CC1(Cl)Cl)=N\\S(=O)(=O)c1ccc(C)cc1", "note": "(configuration not stated)", "response": "-2.93%"}, {"smiles": "COc1cccc(Cn2cc(/C=N/NC(=O)c3cc(O)cc(O)c3)c3ccccc32)c1", "response": "3.63%"}, {"smiles": "O=S(=O)(Nc1ccc2[nH]ncc2c1)c1ccccc1Cl", "response": "60.7% (active)"}, {"smiles": "O=C(Nc1ccc([N+](=O)[O-])cc1)C1CC12CCC2", "note": "(configuration not stated)", "response": "-2.03%"}, {"smiles": "O=C(Nc1ccc(N2CCOCC2)cc1)c1ccc(-c2ccccc2[N+](=O)[O-])o1", "response": "15.6%"}, {"smiles": "COc1cc(/C=C2/C(=O)ON=C2C)ccc1OCc1cccc(F)c1", "response": "105% (active)"}, {"smiles": "CCCN(Cc1cc2cccc(C)c2[nH]c1=O)S(C)(=O)=O", "response": "9.7%"}, {"smiles": "COc1ccc(C2CC(c3cccs3)Nc3nnnn32)cc1", "note": "(configuration not stated)", "response": "12.6%"}, {"smiles": "COc1ccc(CC(=O)Nc2nc(-c3ccc(F)c(F)c3)cs2)cc1OC", "response": "44% (active)"}, {"smiles": "O=C(O)c1ccc(Cn2cnc3c(=S)nc[nH]c32)cc1", "response": "5.59%"}, {"smiles": "COC(=O)c1ccc(OCC(=O)NC(C)(C)C)cc1", "response": "6.76%"}, {"smiles": "Cc1ccc(SCC(=O)N2CCN(c3ccc(F)cc3)CC2)cc1", "response": "-23.7%"}, {"smiles": "O=C1C2C3C=CC(C4CC34)C2C(=O)N1/N=C/c1ccc(-c2ccccc2[N+](=O)[O-])o1", "note": "(configuration not stated)", "response": "42.1% (active)"}, {"smiles": "CC[n+]1cc(C)ccc1/C=C/c1ccc(N(C)C)cc1", "response": "-468%"}, {"smiles": "COc1ccc(CCNC(=O)c2ccc3c(c2)NC(=O)C(N2CCOCC2)S3)cc1OC", "note": "(configuration not stated)", "response": "3.69%"}, {"smiles": "Cc1nc(-c2ccc(Cl)cc2)sc1C1(C)CC(c2ccc(Br)cc2)=NO1", "note": "(configuration not stated)", "response": "-4.06%"}, {"smiles": "O=S(=O)(c1ccccc1)c1nc(Cc2ccccc2)oc1N1CCOCC1", "response": "6.12%"}, {"smiles": "COC(=O)c1ccc(C23CC4(C2)[C@H](CN(Cc2cccnc2)[C@@H]4c2ccccc2)C3c2ccc(Cl)nc2)cc1", "note": "(some centres not stated)", "response": "5.54%"}, {"smiles": "O=C(/C=C/Sc1ncn[nH]1)c1ccc(Cl)cc1", "response": "78.1% (active)"}, {"smiles": "COc1cc(C(C(=O)NC2CCCC2)N(C(=O)c2ccco2)c2ccccc2C(C)=O)cc(OC)c1OC", "note": "(configuration not stated)", "response": "2.2%"}, {"smiles": "CCC(c1nnc(SCC(=O)NNC(=O)c2ccccc2)n1Cc1ccccc1)N(C)C", "note": "(configuration not stated)", "response": "-7.18%"}, {"smiles": "O=[N+]([O-])c1ccc(NC(=S)N2CCN(c3ccccn3)CC2)cc1", "response": "-2.61%"}, {"smiles": "CCOC(=O)C1CCN(CC(=O)Nc2ccc(OC)c(S(=O)(=O)N3CCCCC3)c2)CC1", "response": "11.9%"}, {"smiles": "CC(=O)Nc1ccc(Nc2c([N+](=O)[O-])cc(S(C)(=O)=O)cc2[N+](=O)[O-])cc1", "response": "2.64%"}, {"smiles": "COc1ccc(NC(=O)CN(C)C(=O)c2cccc(S(=O)(=O)N3CCN(c4ccccc4)CC3)c2)cc1", "response": "6.13%"}, {"smiles": "COc1cc(C(=O)NCc2ccncc2)cc(Br)c1OCc1ccccc1", "response": "7.17%"}, {"smiles": "O=C(/C=C/c1ccco1)NC(=S)Nc1ccccc1Br", "response": "12.9%"}, {"smiles": "Cc1ccc(CN2CCN(/N=C/c3cccnc3)CC2)c(C)c1", "response": "4.74%"}, {"smiles": "Cc1cc(C)nc(S/C=C/C(=O)c2ccccc2)n1", "response": "41.9%"}, {"smiles": "CCCCN(CCCC)CCCNC(=O)CN1C(=O)COc2ccc(S(=O)(=O)N3CCC(C)CC3)cc21", "response": "7.21%"}, {"smiles": "CC(=O)Nc1ccc(N2C(=O)CC(Sc3nccc(C)n3)C2=O)cc1", "note": "(configuration not stated)", "response": "1.18%"}, {"smiles": "Cc1ccc(CNC(=O)CCC(=O)N2CC(C)Sc3ccccc32)cc1", "note": "(configuration not stated)", "response": "-5.01%"}, {"smiles": "Cn1c(=O)oc2cc(S(=O)(=O)NCCC(=O)NCc3ccccc3Cl)ccc21", "response": "0.87%"}, {"smiles": "O=C(CN1CCN(c2cccc(Cl)c2)CC1)Nc1ccc(S(=O)(=O)N2CCOCC2)cc1", "response": "-2.92%"}, {"smiles": "Cc1ccc(S(=O)(=O)NCCc2nnc3ccc(SCc4cccnc4)nn23)cc1", "response": "-8.28%"}, {"smiles": "O=C(N/C(=C\\c1ccc([N+](=O)[O-])cc1)C(=O)N1CCCCC1)c1ccco1", "response": "72.5% (active)"}, {"smiles": "C#CCN1CC(C)/C(=N/O)CC1C", "note": "(configuration not stated)", "response": "-6.18%"}, {"smiles": "Cc1nnc(SCC(=O)N/N=C/c2cn(-c3ccccc3)nc2-c2ccc(F)cc2)n1-c1ccccc1", "response": "54.1% (active)"}, {"smiles": "Cc1cc(N2CCOCC2)nc(-c2ccc(Br)cc2)n1", "response": "-1.94%"}, {"smiles": "CC(=O)Nc1ccc(NC(=O)C2CCCN(S(=O)(=O)c3ccc(Cl)cc3)C2)cc1", "note": "(configuration not stated)", "response": "-2.61%"}, {"smiles": "COCc1cc(C)nc2sc(C(=O)NC3CCCCC3)c(N)c12", "response": "-21.3%"}, {"smiles": "CC(C)OC(=O)c1ccc(COc2ccc3ccc(=O)oc3c2)o1", "response": "-3.14%"}, {"smiles": "O=C(/C=C/c1ccco1)NC(=S)N1CCCCC1", "response": "88.5% (active)"}, {"smiles": "CCOC(=O)c1c(-c2ccccc2)oc2ccc(OCC(=O)NN)cc12", "response": "27.5%"}, {"smiles": "CCCCN=C1N/C(=C\\c2ccco2)C(=O)N1c1ccccc1", "response": "0.77%"}, {"smiles": "Cc1cc(C)c(C2C3=C(Nc4c2c(C)nn4-c2ccccn2)c2ccccc2C3=O)c(C)c1", "note": "(configuration not stated)", "response": "69.5% (active)"}, {"smiles": "O=C(COc1cccnc1[N+](=O)[O-])Nc1ccc(Cl)cc1F", "response": "-3.75%"}, {"smiles": "CCn1c(SCC(=O)NNC(=O)c2ccc(OC)cc2)nnc1C(C)C", "response": "76.2% (active)"}, {"smiles": "NC(N)=Nc1nc(-c2ccccc2)c2cc(Cl)ccc2n1", "response": "8.97%"}, {"smiles": "CSc1ccc(S(=O)(=O)NCC(=O)OCC(=O)NC2(C#N)CCCCC2)cc1[N+](=O)[O-]", "response": "5.12%"}, {"smiles": "COc1ccc(Cl)cc1N(CC(=O)N/N=C/c1ccc(OCC(N)=O)cc1)S(C)(=O)=O", "response": "-3.08%"}, {"smiles": "O=S(=O)(NCCSc1ccccn1)c1ccc(Cl)cc1", "response": "-2.74%"}, {"smiles": "C=CCOc1ccc(/C=C2/C(=O)ON=C2C)cc1OCC", "response": "4.94%"}, {"smiles": "COc1ccc(OC(C)C(=O)Nc2cccnc2)cc1", "note": "(configuration not stated)", "response": "-1.88%"}, {"smiles": "O=c1[nH]c(=S)[nH]c(O)c1/C=C1\\C=Nc2ccccc21", "response": "57.7% (active)"}, {"smiles": "CC(C)(C)NC(=O)CN(C(=O)c1ccc(Cl)nc1)c1cccc2ccccc12", "response": "1.65%"}, {"smiles": "CCOc1ccccc1N1C(=O)CC(Sc2nccc(C)n2)C1=O", "note": "(configuration not stated)", "response": "47.5% (active)"}, {"smiles": "COCCCn1c(SCc2cccc(OC)c2)nc2cc(OC)c(OC)cc2c1=N", "response": "7.49%"}, {"smiles": "O=C(/C=C/c1ccc(Cl)cc1Cl)c1cccnc1", "response": "6.98%"}, {"smiles": "O=C(CNC(=O)c1ccccc1F)OCC(=O)c1c[nH]c2ccccc12", "response": "10.7%"}, {"smiles": "Clc1ccc2nc(-c3ccccc3)nc(C(Cl)Cl)c2c1", "response": "50% (active)"}, {"smiles": "COc1ccc(OC)c(NC(=O)c2sc3nc(C)cc(C)c3c2N)c1", "response": "72.5% (active)"}, {"smiles": "COc1cccc2[nH]c(C(=O)NCCc3ccccc3)cc12", "response": "1.88%"}, {"smiles": "COC(=O)N/N=C/c1cn(CCCOc2ccc(C)cc2)c2ccccc12", "response": "105% (active)"}, {"smiles": "COc1ccc(CCNC(=O)C2CCCN(S(=O)(=O)c3ccc(OC)cc3)C2)cc1", "note": "(configuration not stated)", "response": "-1.09%"}, {"smiles": "NC(N)=N/N=C/c1ccc(OCc2ccc(Cl)cc2Cl)cc1", "response": "59.6% (active)"}, {"smiles": "COc1ccc(C2c3[nH]c4ccccc4c3CCN2CCCn2cccn2)cc1C", "note": "(configuration not stated)", "response": "-1.99%"}, {"smiles": "Cc1ccc(NC(=O)COC(=O)C2C3CC4OC(=O)C2C4C3)cc1Cl", "note": "(configuration not stated)", "response": "5.53%"}, {"smiles": "O=C(O)c1cc(S(=O)(=O)Nc2ccc3cn[nH]c3c2)ccc1Br", "response": "7.91%"}, {"smiles": "O=C(N[C@@H](Cc1ccccc1)C(=O)OCc1ccccc1)c1nc[nH]c1C(=O)NC1CCNCC1", "response": "-6.96%"}, {"smiles": "CCc1c(SCCC(=O)O)nc2ccccc2c1C", "response": "-4.7%"}, {"smiles": "Cc1cc(C)n(CCNS(=O)(=O)c2ccc(Cl)cc2)n1", "response": "-1.1%"}, {"smiles": "COc1ccccc1NC(=O)Nc1nc(CC(=O)Nc2ccccc2F)cs1", "response": "1.09%"}, {"smiles": "COC(=O)c1[nH]c2ccccc2c1NC(=O)CN1CCCc2ccccc21", "response": "6.44%"}, {"smiles": "CCCCN(CC)C(=O)C1CCCN(S(=O)(=O)c2cccc3nsnc23)C1", "note": "(configuration not stated)", "response": "-4.41%"}, {"smiles": "O=C(N/C(=C/c1ccc(Cl)cc1)C(=O)N1CCCCC1)c1ccco1", "response": "6.34%"}, {"smiles": "COCCN1C(=O)c2oc3c(C)cc(C)cc3c(=O)c2C1c1cccc(O)c1", "note": "(configuration not stated)", "response": "51.7% (active)"}, {"smiles": "CCCn1c(C)cc(/C=C(\\C#N)C(=O)OCC(=O)Nc2cc(OC)c(OC)c(OC)c2)c1C", "response": "-0.22%"}, {"smiles": "Cc1cccc(C=CC(=O)c2ccc(Cl)cc2)c1", "response": "0.41%"}]}]}
